Inconclusive results are not listed. A call without a number means that no potency is given here. Calls of active or inactive are those of the source. Calls come from the whole dose curve; as a rule, active = well fitted curve in the direction sought with a large enough effect; inconclusive = small, poorly fitted or top-dose-only effect, or another doubt; inactive = no such curve, though single readings can be large or run the other way.
The molecules below were run against Nuclear receptor subfamily 1 group I member 3 (Homo sapiens) (UniProt Q14994) (assay: Primary qHTS for antagonist of constitutive androstane receptor (CAR) against the NCATS DSHEA and TCM libraries (AID 1794836)). Settings: CAR reporter cell assay, antagonist mode, luciferase; series mostly up to 40 µM.
Nuclear receptor subfamily 1 group I member 3 (Homo sapiens), sequence (Q14994 whole entry, looked up): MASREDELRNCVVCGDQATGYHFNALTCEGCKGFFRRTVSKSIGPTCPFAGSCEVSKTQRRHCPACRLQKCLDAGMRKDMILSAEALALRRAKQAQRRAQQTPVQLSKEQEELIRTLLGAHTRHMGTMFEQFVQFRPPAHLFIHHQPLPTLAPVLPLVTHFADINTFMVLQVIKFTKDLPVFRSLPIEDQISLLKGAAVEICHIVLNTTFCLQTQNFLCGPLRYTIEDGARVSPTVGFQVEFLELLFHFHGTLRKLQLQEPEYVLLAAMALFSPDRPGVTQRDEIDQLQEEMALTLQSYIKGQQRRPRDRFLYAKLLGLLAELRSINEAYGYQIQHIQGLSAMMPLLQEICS
Text: Assay Development and Screening Technology Laboratory (ADST)
National Center for Advancing Translational Sciences (NCATS), Rockville, MD
National Institute of Health (NIH), Bethesda, Maryland
Dietary Supplements and Natural Products have minor oversight of their safety and efficacy. We assembled a collection of Dietary Supplements and Natural Products (DSNP) as well as Traditional Chinese Medicinal (TCM) Plant extracts, which were screened against an in vitro panel of assays, including a liver cytochrome p450 enzyme panel, CAR/PXR signaling pathways, and P-gp transporter assays, to assess their activity. This pipeline facilitated the interrogation of Natural Product-Drug Interaction (NaPDI) through prominent metabolizing pathways. In addition, we compared the activity profiles of the DSNP/TCM substances with those of an approved drug collection. Many of the approved drugs have well-annotated mechanisms of action (MOA) while the MOAs for most of the DSNP and TCM samples remain unknown. Based on the premise that compounds with similar activity profiles tend to share similar targets or MOA, we clustered the library activity profiles to identify overlap with the NCATS Pharmaceutical Collection to predict the MOAs of the DSNP/TCM substances. Overall, we highlight four significant bioactivity profiles (measured by p-values) as examples of this prediction.
To this end, we profiled both collections for potential CAR and/or PXR activity, employing a previously published 1536-well qHTS assay.
PROTOCOL TABLE (as described by Inglese J, Shamu CE and Guy RK. 2007)
SEQUENCE No. (e.g., 1, 2, 3, etc.); […] (e.g., Cells, Incubation, Reagent, etc.); VALUE; DESCRIPTION.
1; Cells; 4 uL; 1536-well white Greiner assay plate.
2; Incubation; 5 hours; 37C, 95% humidity, 5% CO2.
3; Compounds; 23 nL; Kalypsis pin tool (Wako USA) equipped with 1536-well pin head to transfer to the assay plates.
4; Reagent; 1 uL; 48 uM CITCO (final concentration).
5; Incubation; 24 hours; 37C, 5% CO2.
6; Detection Reagent 1; 1 uL; CellTiter-Fluor (Promega).
7; Incubation; 1 hour; 37C, 5% CO2.
8; Detector 1; Fluorescence intensity; ViewLux plate reader (excitation 405 nm, emission 540 nm).
9; Detection Reagent 2; 4 uL; ONE-Glo Luciferase reagent (Promega).
10; Incubation; 30 min; room temperature.
11; Detector 2; Luminescence intensity; ViewLux.
NOTES (numbers refer to Sequence numbers above)
1. 4 uL of HepG2-CYP2B6-hCAR cells at 6.25 x 10^5 cells/mL (2,500 cells/well) were dispensed using a Multidrop Combi dispenser in tissue culture-treated 1536-well white assay plates (Greiner Bio-One) in the same culture media, without geneticin and blasticidin included.
2. Plates were incubated for 5 hours at 37C, 95% humidity, and 5% CO2 to allow for cell attachment.
3. Compounds (final concentrations of most substances ranged from 15.6 nM to 31.9 uM), positive control (for antagonist mode: PK11195 with a final concentration range 2.8 nM to 92 uM), and toxicity control tetraoctyl ammonium bromide (final concentration of 92 uM) were transferred (23 nL) via pintool (Wako Automation).
4. After compound transfer, plates were dispensed with 1 uL of the known hCAR agonist 6-(4-Chlorophenyl)imidazo[2,1-b][1,3]thiazole-5-carbaldehyde O-(3,4-dichlorobenzyl)oxime (CITCO, final concentration of 48 uM) in the antagonist mode using a BioRAPTR FRDTM.
6. 1 uL of CellTiter-Fluor (Promega, Madison, Wisconsin) was added using a BioRAPTR FRDTM.
8. Fluorescence intensity (Ex/Em = 405 nm/540 nm) is obtained using the ViewLux plate reader to determine cell viability.
9. 4 uL of ONE-Glo Luciferase reagent (Promega) was added to each well using the BioRAPTR FRDTM,
10. Luminescence intensity is read using the ViewLux detector.
In the case of `CC(=O)OC/C=C/c1ccccc1`, the Potency is reported as “inactive”.
For `CCCCCCCCCCCCCC(=O)OCC(O)CO` (stereo not drawn), the Potency was “inactive”.
`COc1ccc(C(C)=O)c(O)c1` was tested, and the Potency was “inactive”.
In the case of `CCCCCCCCCC=O`, the Potency is reported as “inactive”.
For `O=c1cc(-c2ccc(O)cc2)oc2cc(O)cc(O)c12`, the Potency was “inactive”.
With `COc1cc(O)c2c(c1)C(=O)c1cc(C)cc(O)c1C2=O` the Potency was “inactive”.
In the case of `C[N+](C)(C)CCO`, the Potency is reported as “inactive”.
For `O=c1cc(-c2ccc(O)c(O)c2)oc2cc(O)cc(O)c12`, the Potency was “inactive”.
`O=C(O)/C=C/c1ccc(O)c(O)c1` was tested, and the Potency was “inactive”.
For `C=C/C(C)=C/C/C=C(\C)CCC=C(C)C`, the Potency was “inactive”.
With `C[C@@]12C[C@@]3(O)O[C@@H](O1)[C@]1(COC(=O)c4ccccc4)[C@@H]3C[C@@]12O[C@@H]1O[C@H](CO)[C@@H](O)[C@H](O)[C@@H]1O` the Potency was “inactive”.
`C=C(C)[C@@H]1CC[C@]2(C(=O)O)CC[C@]3(C)[C@H](CC[C@@H]4[C@@]5(C)CC[C@H](O)C(C)(C)[C@@H]5CC[C@]43C)[C@@H]12` was tested, and the Potency was “inactive”.
With `CC(C)=CCC(O)/C(C)=C/CO[C@@H]1O[C@H](CO)[C@@H](O)[C@H](O)[C@H]1O` (stereo partly drawn) the Potency was “inactive”.
With `CCCCCCCC(=O)O` the Potency was “inactive”.
For `CCCCCCCCCCCC(=O)OCC(O)CO` (stereo not drawn), the Potency was “inactive”.
In the case of `CCCCCC(=O)CC`, the Potency is reported as “inactive”.
For `Cc1ncc(C[n+]2csc(CCO)c2C)c(N)n1`, the Potency was “inactive”.
`C=C(CO)C(=O)O[C@H]1CC(=C)[C@@H]2C[C@H](O)C(=C)[C@@H]2[C@H]2OC(=O)C(=C)[C@@H]21` was tested, and the Potency was 22.4 µM (active).
In the case of `O=c1c(-c2ccc(O)cc2)coc2cc(O[C@@H]3O[C@H](CO)[C@H](O)[C@H](O)[C@H]3O)ccc12`, the Potency is reported as “inactive”.
For `O=C(/C=C/c1ccc(O)c(O)c1)OC(Cc1ccc(O)c(O)c1)C(=O)O` (stereo not drawn), the Potency was “inactive”.
`CC(=O)C1=C(O)C=C2Oc3c(C(C)=O)c(O)c(C)c(O)c3[C@]2(C)C1=O` was tested, and the Potency was “inactive”.
With `Cc1cc2nc3c(=O)[nH]c(=O)nc-3n(CC(O)C(O)C(O)CO)c2cc1C` (stereo not drawn) the Potency was “inactive”.
With `CC(=O)O[C@@H]1C[C@@H](C)[C@](O)(CCC2=CC(=O)OC2)[C@@]2(C)CCCC(C)(C)C12` (stereo partly drawn) the Potency was “inactive”.

Reference: PubChem BioAssay (NCATS)
Potency is the fitted concentration of half-maximal effect.
